# LGR2 antag – inhibitors of bursicon-induced Drosophila LGR2 receptor cAMP signaling | HEK293 LGR2, CRE-luciferase, bursicon-stimulated, 4 h | inhibition, % at 9.99 µM | hit rate 0.35% among 380,000;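 active means drop in luminescence signal, shown as inhibition above about 50% in the replicate tests, limit read from the data, passing the limit was not always enough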;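 further: agonist challenge used bursicon conditioned medium at about half maximal strength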
# TROY NFkB inh – inhibitors of TROY-dependent NF-kB signaling. Q293 LMP1-TROYcd NF-kB luciferase reporter, 4 h. inhibition, % at 10 µM. hit rate 0.98% among 360,000. AID 1347056;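 active means compounds whose plate-normalised and pattern-corrected inhibition of the luciferase reporter signal at the single screening dose is 50% or more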
# EWS-Fli block – blocks EWS/Fli oncoprotein-driven transcription | inhibition, % at 12.6 µM | AID 651661 | A673 NR0B1-luciferase reporter, viability-normalised | hit rate 0.67% among 350,000;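 active means mean inhibition of at least 50% after viability correction, with every replicate also passing that limit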;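 further: firefly luciferase signal divided by Alamar Blue viability fluorescence both relative to DMSO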
# TWEAK Fn14 block – blocks TWEAK-Fn14 interaction in a reporter cell assay. TWEAK-stimulated Fn14 reporter cells, luciferase luminescence, 8 h. inhibition, % at 10 µM. hit rate 2% among 360,000. AID 1159606; in the data active means inhibition above about 50%
# LMP1 NFkB inh – inhibitors of Epstein-Barr LMP1-induced NF-kappaB reporter | LMP1-induced NF-kappaB luciferase reporter cells, luminescence | inhibition, % at 12.5 µM | hit rate 0.69% among 350,000; in the data active means inhibition above about 41%;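 further: 0% = neutral control wells and 100% = reference inhibitor control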
# DNA binding – binds DNA displacing acridine orange | hit rate 2% among 640 | AC35, µM (titrated, usually from 68 µM), without a hit: top-dose activity change, negative = DNA binding | shares compounds with EWS-Fli block | salmon sperm DNA acridine orange fluorescence polarization | AID 720586;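 active means fitted curve reaches a 35% signal fall AC35 below twice the sample's top valid tested dose, actives reach about 48 µM in these data; inactive means the rest, including activity in the rising direction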;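 further: lower polarization ratio signals compound binding to DNA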
# An asterisk follows results filed as active; ? = inconclusive; nt = no result shown; ! = a repeat was not active; [ ] = remark or other dose. Compounds with a hit are over-represented: about 2.5% of the library has one in this group of screens.
SMILES,LGR2 antag,TROY NFkB inh,EWS-Fli block,TWEAK Fn14 block,LMP1 NFkB inh,DNA binding
Cc1csc2ncnc(N3CCN(C(=O)Nc4ccc(OC(F)(F)F)cc4)CC3)c12,nt,40,10,63*,19,nt
COc1cccc(-c2cnc3c(NC=O)cc(-c4ccc(O)c(OC)c4)cn23)c1,-26,10,0,-5,nt,nt
Fc1ccc(-c2nc(-c3cccs3)no2)cc1,-87,-63,-75,-14,-36,nt
O=S(=O)(CCSc1nc2ccccc2o1)c1nc2ccccc2s1,?,67*,1,91*,0,nt
Cc1ccc(/C=N/Nc2ccnc3cc(Cl)ccc23)c(C)c1,nt,41,76*,19,5,-8%
CC(C)CC#Cc1ccc([C@@H]2[C@@H](CO)N3CCCCN(S(=O)(=O)c4ccc(F)cc4)C[C@H]23)cc1,12,nt,82*,nt,nt,-11%
CCNC(=O)[C@H]1[C@H](CO)[C@H]2Cn3c(ccc(C4=CCCCC4)c3=O)[C@@H]1N2Cc1ccncc1,3,nt,-13,nt,nt,nt
COc1ccc(C2=Nn3c([n+](C)c4ccccc43)SC2)cc1,-24,5,53*,-18,18,-3%
C[C@@H]1CN([C@@H](C)CO)C(=O)c2cccc(NC(=O)Nc3ccc(F)cc3)c2O[C@@H]1CN(C)S(=O)(=O)c1ccccc1,9,nt,21,nt,nt,nt
CNC[C@@H]1Oc2ccc(NC(=O)Cc3cn(C)c4ccccc34)cc2CC(=O)N([C@@H](C)CO)C[C@H]1C,-10,nt,-2,nt,nt,nt
COc1ccc(CNC(=O)C[C@@H]2C=C[C@@H](NS(=O)(=O)c3cccc(OC)c3)[C@H](CO)O2)cc1,-6,nt,6,nt,nt,nt
N=c1ccn2c(n1)O[C@H]1[C@H](O)[C@@H](CO)O[C@H]12,1,12,53*,-14,31,-18%
COc1ccc(C2c3cc4c(cc3OC(NNC(N)=O)C2C)OCO4)cc1 (configuration not stated),6,17,50*,19,6,-9%
CCCCCn1c2c(c(=N)c3ccccc31)CCC2,14,15,22,4,8,nt
Cc1ccc(NC2=Nc3ccccc3CS2)cc1,nt,32,nt,74*,-32,nt
COc1ccccc1-c1ccc(OCCCN2CCC(C(O)(c3ccccc3)c3ccccc3)CC2)cc1,62*,nt,71*,nt,nt,-15%
Cc1cccc(N2CCN(C(=O)c3ccc(N4CCCC4=O)cc3)CC2C)c1 (configuration not stated),nt,24,nt,20,3,nt
CC(C)CC#Cc1cnc2c(c1)C(=O)N([C@H](C)CO)C[C@@H](C)[C@H](CN(C)C(=O)Cc1cccnc1)O2,-1,nt,0,nt,nt,nt
Cc1cccc(C(=O)OCC(=O)NCc2cccs2)c1,nt,-29,6,2,-23,nt
COCC#Cc1ccc([C@H]2[C@@H](CO)N3CCCCN(Cc4cccnc4)C[C@H]23)cc1,2,nt,-7,nt,nt,nt
O=C1/C(=C\c2ccccc2)CN(C(=O)CCN2CCCCC2)C/C1=C/c1ccccc1,104*,69*,80*,106*,-32,1%
C[C@@H]1CN([C@@H](C)CO)C(=O)Cc2cc(NC(=O)Nc3ccc(C(F)(F)F)cc3)ccc2O[C@@H]1CN(C)Cc1ccc(C(=O)Nc2ccccc2N)cc1,-21,nt,55*,nt,nt,-4%
Cc1noc(C)c1NC(=O)N(C)C[C@@H]1Oc2ncc(C#CC3CC3)cc2C(=O)N([C@H](C)CO)C[C@H]1C,3,nt,-2,nt,nt,nt
COC(=O)C[C@@H]1CC[C@@H]2[C@@H](COc3ccc(NC(=O)Cc4cccs4)cc3C(=O)N2C)O1,-12,nt,65*,nt,nt,-20%
C/C=C(\C)C(=O)OC1[C@H](OC(C)=O)C2(CO)C(CC1(C)C)C1=CCC3C4(C)CCC(O[C@@H]5O[C@H](C(=O)O)[C@@H](O[C@@H]6O[C@H](CO)[C@@H](O)[C@H](O)[C@H]6O)[C@H](O)[C@H]5O[C@H]5O[C@H](CO)[C@@H](O)[C@H](O)[C@H]5O)[C@](C)(CO)C4CCC3(C)[C@]1(C)C[C@H]2O (some centres not stated),nt,87*,nt,15,36,nt
SMILES,LGR2 antag,TROY NFkB inh,EWS-Fli block,TWEAK Fn14 block,LMP1 NFkB inh,DNA binding
COc1ccc(CN(C)C[C@@H]2OCCCC[C@@H](C)Oc3ccc(NS(=O)(=O)c4ccccc4)cc3C(=O)N([C@H](C)CO)C[C@H]2C)cc1,-11,nt,2,nt,nt,nt
COc1ccc(/C=C2/SC(=O)N(CCNC(=O)C3COc4ccccc4O3)C2=O)cc1 (configuration not stated),-21,-20,-16,-26,-5,nt
C/C=C/c1cnc2c(c1)C(=O)N([C@H](C)CO)C[C@@H](C)[C@H](CN(C)C(=O)C1CCC1)O2,1,nt,-1,nt,nt,nt
CNC(=O)c1c(O)c2cccc3c2n(c1=O)CC3,nt,nt,nt,53*,4,nt
S=C(NCCN1CCOCC1)N/N=C/c1cccs1,-6,-5,9,-7,-2,nt
COc1ccc(OC)c(C(=O)c2ccc(C(=O)Nc3ccc4ccccc4c3)cc2)c1,0,-7,nt,-11,0,nt
Cn1ccc2cc(-c3ccc4ncnc(NCc5cccs5)c4c3)ccc21,nt,12,51*,55*,10,-13%
Cc1noc(C)c1C(=O)Nc1sccc1C(N)=O,-9,34,76*,-4,-6,-21%
O=C1c2ccc3c4c(ccc(c24)C(=O)N1c1cccc(O)c1)C(=O)N(c1cccc(O)c1)C3=O,-3,-3,60*,-11,28,-8%
COc1ccc(NC(=S)N=Nc2c(O)[nH]c3ccccc23)cc1,-16,-64,56*,28,39,-11%
C[C@H]1CN([C@@H](C)CO)C(=O)c2cc(NC(=O)c3ccncc3)ccc2O[C@@H]1CN(C)Cc1ccccc1,-8,nt,-2,nt,nt,nt
O=C(C[C@@H]1C[C@H]2c3cc(NC(=O)NC4CCCC4)ccc3O[C@H]2[C@H](CO)O1)NCc1ccc(Oc2ccccc2)cc1,-2,nt,60*,nt,nt,nt
COc1cccc(S(=O)(=O)N(C)C[C@H]2Oc3ncc(C#CCN(C)C)cc3C(=O)N([C@@H](C)CO)C[C@H]2C)c1,24,nt,7,nt,nt,nt
C[C@@H](O)C#Cc1ccc([C@H]2[C@@H](CO)N3CCCCN(C(=O)c4cccc(F)c4)C[C@@H]23)cc1,-15,nt,-12,nt,nt,nt
C[C@@H]1CN([C@H](C)CO)C(=O)CCCn2nncc2CO[C@H]1CN(C)Cc1ccc(Oc2ccccc2)cc1,6,-5,70*!,0,8,-12%
COC(=O)C[C@@H]1CC[C@@H]2[C@@H](COc3ccc(NC(=O)Nc4ccc(C#N)cc4)cc3C(=O)N2C)O1,-7,nt,78*,nt,nt,12%
C[C@@H]1CN([C@H](C)CO)S(=O)(=O)c2ccc(C#CC3CC3)cc2O[C@@H]1CN(C)Cc1ccccc1F,26,nt,61*,nt,nt,-10%
C[C@@H]1CCCCO[C@H](CN(C)Cc2ccc3c(c2)OCO3)[C@@H](C)CN([C@@H](C)CO)C(=O)c2cc(NC(=O)c3ccccc3)ccc2O1,3,nt,10,nt,nt,nt
Cc1cc(C)cc(OCC(=O)OCC(=O)Nc2cc(S(=O)(=O)N3CCOCC3)ccc2C)c1,9,10,66*,-2,-6,-12%
